This is an account of results in publication PMC10668032, “Altered binding affinity of SIX1-Q177R correlates with enhanced WNT5A and WNT pathway effector expression in Wilms tumor”.

The full ranking holds about 33,000 sequences; the median of “e-score” is about -0.053, and the highest 2% start at about 0.38. This is one part of a sample in which the highest values are shown more often than they occur.

The test addresses T1, SIX1 homeodomain (reference allele) (human, UniProt Q15475 108-198).
T1 sequence: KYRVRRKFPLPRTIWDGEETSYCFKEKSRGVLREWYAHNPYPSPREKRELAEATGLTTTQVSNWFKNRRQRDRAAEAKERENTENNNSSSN
Description: universal protein binding microarray; Universal all-10-mer PBM (8x60K, AMADID 030236), 300 nM GST-tagged protein, Alexa Fluor 488 anti-GST; buffer, salt, pH and temperature not stated (as in Berger); high values mean tight binding. The conditions noted are these: protein: ivt; tags: N-terminal GST; dsDNA, one strand shown. The method, boiled down: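 Homeodomains carrying a GST tag were produced by in vitro transcription/translation, then quantified by anti-GST western blot against a recombinant GST standard curve. Duplicate applications at 300 nM final concentration were made to universal 'all 10-mer' protein binding microarrays in 8×60K format. The Universal PBM Analysis Suite was used to express binding as 8-mer E-scores.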
Take AATACGGA: the binding signal came out at 0.169 ± 0.0478 E-score.
On to ACACCGTG, for which the binding signal is 0.277 ± 0.0223 E-score.
As for CTCGATCC, the figure is 0.325 ± 0.0557 E-score.
Consider CGCGATCC, for which the binding signal worked out at 0.391 ± 0.0245 E-score.
AGCGATCA: the binding signal turned out to be 0.206 ± 0.0525 E-score.
As for GATATTGA, the binding signal came out at 0.287 ± 0.088 E-score.
Regarding TCGGATAA, the binding signal came to 0.336 ± 0.0635 E-score.
Regarding GGCGTATA, the binding signal was found to be 0.179 ± 0.0032 E-score.
For the sequence ATCCATTC, the binding signal came out at 0.287 ± 0.0196 E-score.
For ATAGCCGG, the binding signal stood at 0.22519 ± 0.00017 E-score.
In the case of CAGGTGTA, the binding signal turned out to be 0.272 ± 0.00711 E-score.
For GCCAGATA the value was 0.213 ± 0.0509 E-score; for CGGATATC, 0.473 ± 0.0121 E-score; for AAATGAGA, 0.16 ± 0.0635 E-score.
In the case of AGATCCTA, the binding signal was 0.2149 ± 0.00162 E-score.
Regarding GAATATCA, the binding signal came to 0.366 ± 0.0771 E-score.
Turning to GGTGTAGA, the binding signal is 0.317 ± 0.04 E-score.
For ATACCTCA, the binding signal was determined as 0.352 ± 0.0542 E-score.
Take AATATCAT: the binding signal came out at 0.381 ± 0.0478 E-score.
As for GGATGAGA, the figure is 0.212 ± 0.0038 E-score; as for CTGATCAG, 0.313 ± 0.0448 E-score; as for GCGGATGA, 0.171 ± 0.0144 E-score.
ATACGATG: the binding signal was determined as 0.277 ± 0.0162 E-score.
Consider CATGATAG, for which the binding signal was found to be 0.274 ± 0.0672 E-score.
As to ATAGAGGA, the binding signal was 0.153 ± 0.03 E-score.
For AATTATAC, the binding signal worked out at 0.165 ± 0.066 E-score.
For CAGATCAC the value was 0.3666 ± 0.00216 E-score; for GCTATCTA, 0.169 ± 0.00501 E-score.
Turning to CGTATAGA, the binding signal is 0.28 ± 0.00298 E-score.
In the case of ACTGTATC, the binding signal stood at 0.367 ± 0.00948 E-score.
As to ATATCGAG, the binding signal came out at 0.335 ± 0.0302 E-score.
CTCATATC: the binding signal came out at 0.31 ± 0.0778 E-score.
On to ATATCATA, for which the binding signal came out at 0.442 ± 0.0274 E-score.
For CATGATAC, the binding signal is 0.4813 ± 0.00335 E-score.
Consider CATCCACG, for which the binding signal came out at 0.183 ± 0.0475 E-score.
Regarding ACTGATCA, the binding signal was determined as 0.181 ± 0.00344 E-score.
As for ATACTCAG, the figure is 0.35 ± 0.0154 E-score; as for ACTACGAT, 0.1669 ± 0.00123 E-score.
Regarding CGATCCTA, the binding signal is 0.299 ± 0.00788 E-score.
For GTGTCATA the value was 0.369 ± 0.0321 E-score.
GAAGATCA: the binding signal was 0.196 ± 0.071 E-score.
As for AAAGTATA, the figure is 0.173 ± 0.149 E-score; as for AAGGATAA, 0.167 ± 0.034 E-score.
As to CCGATACA, the binding signal came out at 0.355 ± 0.0604 E-score.
On to AGATCATA, for which the binding signal came to 0.323 ± 0.00987 E-score.
For TACCAATA, the binding signal is 0.204 ± 0.0104 E-score.
As to AGGGATTG, the binding signal was found to be 0.203 ± 0.0478 E-score.
On to CTATATAG, for which the binding signal amounted to 0.182 ± 0.0165 E-score.
In the case of AAGCGATA, the binding signal was found to be 0.376 ± 0.0611 E-score.
For the sequence ATGATACG, the binding signal turned out to be 0.48 ± 0.01 E-score.
With GATATCGC, the binding signal was determined as 0.468 ± 0.0155 E-score.
Consider CCCATATC, for which the binding signal was 0.4689 ± 0.00434 E-score.
With GGGATTAC, the binding signal was 0.167 ± 0.011 E-score.
For CTATCCGC, the binding signal was 0.3601 ± 0.000778 E-score.
Turning to ATCTCAGG, the binding signal was 0.164 ± 0.0156 E-score.
Turning to ATGTATAG, the binding signal came out at 0.217 ± 0.0184 E-score.
For the sequence ATACATGG, the binding signal was 0.3102 ± 0.0018 E-score.
In the case of GTAGGATA, the binding signal worked out at 0.355 ± 0.00663 E-score.
Turning to AACACCAT, the binding signal stood at 0.173 ± 0.0172 E-score.
In the case of ATACCTCG, the binding signal came out at 0.342 ± 0.0353 E-score.
In the case of GCGGATCA, the binding signal turned out to be 0.448 ± 0.00571 E-score.
As for GCTAATCC, the figure is 0.208 ± 0.0144 E-score; as for ATGGATAC, 0.447 ± 0.0217 E-score; as for GGATATCA, 0.487 ± 0.00885 E-score.
Take CCCGTGTA: the binding signal was 0.171 ± 0.0224 E-score.
For the sequence TAAAGATA, the binding signal was found to be 0.167 ± 0.162 E-score.
Turning to AGCTATCG, the binding signal came out at 0.284 ± 0.0882 E-score.
In the case of ATCAATCG, the binding signal came out at 0.266 ± 0.0101 E-score.
With TATAACAA, the binding signal came to 0.2242 ± 0.00053 E-score.
As for AATCCGGA, the figure is 0.276 ± 0.0325 E-score; as for ACGAATAT, 0.179 ± 0.047 E-score; as for ATACGGGA, 0.367 ± 0.0155 E-score.
Consider CCACGATA, for which the binding signal was determined as 0.324 ± 0.0401 E-score.
On to CCGATAGG, for which the binding signal is 0.348 ± 0.0522 E-score.
For the sequence CGGATCAG, the binding signal turned out to be 0.443 ± 0.0116 E-score.
For ACGTATCC the value was 0.377 ± 0.0283 E-score; for GTATCCTA, 0.409 ± 0.00666 E-score.
Consider GGGCTATA, for which the binding signal worked out at 0.2005 ± 0.00146 E-score.
Consider AGACGATC, for which the binding signal was 0.285 ± 0.0103 E-score.
Turning to ATCTCTCA, the binding signal came out at 0.252 ± 0.0252 E-score.
With TATATCAA, the binding signal was found to be 0.361 ± 0.0752 E-score.
Regarding ATGATAGC, the binding signal was found to be 0.379 ± 0.0583 E-score.
Turning to AAGATCAA, the binding signal came out at 0.201 ± 0.0668 E-score.
Take AATCGATA: the binding signal came out at 0.335 ± 0.0577 E-score.
On to ACTATCTA, for which the binding signal came to 0.154 ± 0.0178 E-score.
On to ATCGGTTC, for which the binding signal came to 0.248 ± 0.0232 E-score.
Take ACACGGAT: the binding signal turned out to be 0.4012 ± 0.00112 E-score.
